Source: PubChem BioAssay
Active and inactive are the calls of the source.

Columns and labels:
[1] = A549 cell viability effects, profiling panel, calcein-AM fluorescence, 48 h, basal (AID 1162); details: higher = more signal
[2] = adipocyte viability effects, profiling panel, cell-based, 3T3-L1 adipocytes, calcein-AM fluorescence, 48 h, basal (AID 1163); details: 3T3-L1 adipocytes viability, higher = more signal
[3] = HepG2 cell viability effects, profiling panel, calcein-AM fluorescence, 48 h, basal (AID 1164); details: higher = more signal
[4] = MM1S cell viability effects, profiling panel, calcein-AM fluorescence, 48 h, basal (AID 1165); details: higher = more signal;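 note: viability of MM1S multiple myeloma cells under basal unstimulated conditions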
[5] = basal RPMI8226 viability, no added stimulus, profiling panel, cell-based, calcein-AM fluorescence, 48 h, PK04 Diversity Set (AID 1166); details: RPMI8226 myeloma viability, higher = more signal;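 note: cells grown under basal conditions without added stimulus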
[6] = basal HepG2 mitochondrial membrane potential changes, profiling panel, cell-based, JC-1 fluorescence, 24 h, 100 nL compound (AID 1167); details: higher = more signal
[7] = basal 3T3-L1 adipocyte mitochondrial potential changes, profiling panel, cell-based, JC-1 fluorescence, 3T3-L1 adipocytes, 24 h, 100 nL compound (AID 1168); details: JC-1 mitochondrial fluorescence, higher = more signal, called active from +8 up or from −8 down
[8] = basal RPMI8226 mitochondrial membrane potential changes, profiling panel, cell-based, JC-1 fluorescence, 24 h, 100 nL compound (AID 1169); details: RPMI8226 myeloma, JC-1 mitochondrial potential fluorescence, higher = more signal
[9] = basal MM1S mitochondrial membrane potential changes, profiling panel, cell-based, JC-1 fluorescence, 24 h, 100 nL compound (AID 1170); details: higher = more signal
[10] = A549 lung cancer cell viability effects, profiling panel, resazurin fluorescence, 24 h, PK04 Diversity Set (AID 1171); details: higher = more signal, called active from +8 up or from −8 down
Note: test concentration not given here.

Row | Structure (SMILES) | z-score [1] | z-score [2] | z-score [3] | z-score [4] | z-score [5] | z-score [6] | z-score [7] | z-score [8] | z-score [9] | z-score [10]
1 | COCCOC(=O)N1C(=O)[C@@]2(c3cc(C#CC4(O)CCCCCC4)ccc31)[C@H](C(=O)N1CCCCCCC1)[C@H]1C(=O)O[C@H](c3ccccc3)[C@H](c3ccccc3)N1[C@@H]2c1ccc(O)cc1 | -0.475 | 2.45 | -0.0416 | -0.747 | -0.733 | -0.355 | 1.16 (inactive) | -0.861 | -0.219 | 0.627 (inactive)
2 | C=CCOC(=O)[C@@H]1[C@H]2C(=O)O[C@H](c3ccccc3)[C@H](c3ccccc3)N2[C@H](c2ccc(OCCOC(=O)[C@H]3C[C@H]4C(=O)N[C@@H](CCCCNC(C)=O)C(=O)N4[C@H]3c3ccc(O)cc3)cc2)[C@@]12C(=O)Nc1ccc(I)cc12 | -0.778 | -0.796 | -0.931 | -0.989 | 0.572 | -0.422 | 0.725 (inactive) | -0.324 | -0.99 | 0.213 (inactive)
3 | CO[C@H]1COC(=O)[C@H](Cc2ccccc2)NC(=O)CC=C[C@@H](C)[C@H](OC)COC(=O)CC=C[C@@H]1C | -0.0862 | -0.557 | 0.5 | 0.214 | 1.71 | 0.00562 | 0.954 (inactive) | -0.791 | 0.411 | 0.174 (inactive)
4 | CC1=C([C@H](O)CCc2ccccc2)[C@H](CO)[C@@H]2C(=O)N(Cc3ccccc3)C(=O)[C@@H]2C1 | -0.286 | -0.0776 | -0.352 | -0.0162 | 0.445 | 0.567 | 0.714 (inactive) | 0.331 | -1.5 | 0.76 (inactive)
5 | C=CCC(OC(C)=O)[C@@H]1[C@@H](N(Cc2ccc(-c3ccccc3)cc2)C(=O)c2ccc(-c3ccccc3)cc2)c2cc(OCCCO)ccc2N1C(=O)Cc1ccc(OC)cc1 (stereo not given in full) | -0.111 | 0.6 | 0.551 | -0.769 | -0.904 | 0.424 | -0.972 (inactive) | -0.0615 | -0.142 | 0.78 (inactive)
6 | C#C[C@H](O[Si](C#Cc1ccccc1)(C(C)C)C(C)C)c1ccccc1 | -1.62 | -0.653 | -1.47 | -2.94 | -1.91 | -2.74 | -0.448 (inactive) | -0.154 | -1.48 | -0.912 (inactive)
7 | COc1cc([C@@H]2N[C@H](C(=O)O)Cc3c2[nH]c2ccccc32)cc(OC)c1OC | 0.937 | 1.05 | -0.793 | -0.0434 | 0.407 | -0.737 | -0.135 (inactive) | -0.663 | 0.639 | 0.455 (inactive)
8 | [N-]=[N+]=NCc1ccccc1C[C@@]1(C(=O)N2CCOCC2)N=C(c2ccc(OCCCO)cc2)O[C@@H]1c1ccccc1N=[N+]=[N-] | -0.884 | 0.913 | -0.848 | -2.19 | -2.3 | 0.944 | 1.11 (inactive) | -0.982 | -0.891 | -1.75 (inactive)
9 | CCc1cccc(NC(=O)O[C@H]2[C@H](OC(=O)Nc3ccccc3)[C@@H](OC(=O)Nc3ccccc3)[C@@H](OC)O[C@@H]2CO)c1 | -2.42 | 1.1 | -4.04 | -3.01 | -4.29 | -0.501 | 0.963 (inactive) | -1.21 | -1.53 | -4.14 (inactive)
10 | C=CC[C@@]1(C(=O)N2CCOCC2)N=C(c2ccc(OCCCO)cc2)O[C@@H]1c1ccccc1 | 0.429 | 1.9 | -0.55 | -0.0274 | -0.624 | 0.13 | 1.09 (inactive) | -0.357 | 0.216 | 1.85 (inactive)
11 | COc1cc(CO)cc(I)c1O[C@H]1C=C(C(=O)NCCO)C[C@@H](NCCc2c[nH]c3ccccc23)[C@@H]1O | 1.74 | -0.335 | 0.0706 | -0.68 | -0.391 | -1.01 | 1.01 (inactive) | 0.166 | -0.389 | 0.279 (inactive)
12 | COC(=O)C1=CC(c2ccc(CO)cc2)=CC(C2CC2)N(Cc2sc3ccccc3c2Cl)C=C1C(=O)OC (stereo not given) | -0.905 | 1.77 | -0.651 | -2.62 | -4.22 | 1.72 | 0.982 (inactive) | -0.804 | -0.969 | -1.3 (inactive)
13 | CC(C)[Si]1(C(C)C)OCc2cc(C3CC3)nc(-c3ccccc3)c21 | 0.0145 | 1.06 | -0.899 | -0.319 | -1.54 | -0.012 | 1.6 (inactive) | -0.373 | 0.542 | 1 (inactive)
14 | Cc1cc(C)c(C(O)C2C=CC3C(=O)N(C)C(=O)C3N2N2CCCCC2)c(C)c1 (stereo not given) | -0.905 | -0.878 | -0.863 | -0.225 | -1.11 | -1.74 | -0.721 (inactive) | 0.935 | 0.173 | 0.406 (inactive)
15 | C[C@@H]1CC[C@H]2C(=O)N3[C@@H](CC[C@@H](C)[C@@H]3c3cccc(N4CCOCC4)c3)C(=O)N2[C@H]1c1cccc(Br)c1 | 1.56 | 1.4 | 0.273 | -0.775 | -1.3 | 3.04 | 0.37 (inactive) | -0.779 | 0.521 | 1.36 (inactive)
16 | COc1ccc([Si](C)(C)[C@@H]2[C@@H](CC(=O)N(CCO)Cc3ccccc3)O[C@]3(C(=O)N(Cc4cccc(N5CCC5=O)c4)c4ccccc43)[C@H]2C)cc1 | -1.45 | 1.5 | -2.2 | -2.55 | -4.06 | 0.952 | -0.0485 (inactive) | -0.917 | -0.523 | -1.82 (inactive)

Row | Structure (SMILES) | z-score [1] | z-score [2] | z-score [3] | z-score [4] | z-score [5] | z-score [6] | z-score [7] | z-score [8] | z-score [9] | z-score [10]
17 | CCC1=C2CN(Cc3ccccc3Br)[C@@H]([C@@H](O)Cc3ccccc3)C2C=CCC1 (stereo not given in full) | 0.596 | 2.48 | 0.155 | -3.24 | -3.99 | 1.42 | -0.473 (inactive) | -0.981 | -2.18 | 1.07 (inactive)
18 | COCCOC(=O)N1C(=O)[C@@]2(c3cc(C#CCC(C(=O)OC)C(=O)OC)ccc31)[C@H](c1ccccc1OCCO)N1[C@H](c3ccccc3)[C@H](c3ccccc3)OC(=O)[C@H]1[C@@H]2C(=O)N1CCCCCCC1 | 0.579 | -0.219 | 0.779 | -0.895 | 0.103 | 0.335 | 2.19 (inactive) | -0.641 | -1.34 | 0.719 (inactive)
19 | Cc1ccc(S(=O)(=O)N2[C@@H](c3ccccc3)C(C(=O)O)=CC[C@H]2c2ccccc2)cc1 | -0.0225 | -0.426 | -0.335 | -0.107 | -1.25 | -0.923 | -0.17 (inactive) | 0.621 | 0.675 | -1.08 (inactive)
20 | Cc1ccc(S(=O)(=O)c2cc3oc2CC[C@@H](CO)NC(=O)N(C)Cc2cn(nn2)C[C@H](Cc2ccccc2)NC3=O)cc1 | 1.66 | -0.129 | 0.372 | -0.971 | 1.28 | 1.35 | 0.856 (inactive) | 0.501 | 0.536 | 1.39 (inactive)
21 | N#Cc1ccc(NN2C(C(O)c3ccc(I)cc3)C=CC3C(=O)N(c4ccccc4)C(=O)C32)cc1 (stereo not given) | -0.668 | -0.392 | 0.0254 | -1.03 | -0.251 | -0.895 | 0.641 (inactive) | -0.586 | -0.263 | -0.383 (inactive)
22 | COc1ccc(CCN2C(=O)[C@@]3(c4ccc([N+](=O)[O-])cc4)CC(=O)N(CC45CC6CC(CC(C6)C4)C5)[C@@H]3c3ccc(CO)cc32)cc1 | 1.44 | 0.0861 | 0.71 | 0.0097 | -0.346 | 0.0982 | 0.0691 (inactive) | -0.0825 | 0.997 | 0.616 (inactive)
23 | CN(C)CCCC[C@@H]1NC(=O)[C@@H]2C[C@H](C(=O)O)[C@H](c3ccc(O)cc3)N2C1=O | -0.533 | 1.36 | -1.03 | -3.01 | -0.102 | 1.26 | 0.292 (inactive) | -0.0425 | -0.971 | -0.385 (inactive)
24 | COC(=O)C1=C(C)N(Cc2ccccc2)c2c(C(=O)OC)c(C(=O)OC)c(C(=O)OC)c(=O)n2[C@@H]1c1ccccc1 | 0.943 | 0.338 | 0.244 | 0.24 | 0.327 | 1.12 | 0.633 (inactive) | -0.281 | -0.0899 | 0.524 (inactive)
25 | CC(=O)Nc1ccc([C@H]2[C@H](C)CC[C@H]3C(=O)N4[C@@H](CC[C@@H](C)[C@@H]4c4ccc(NC(C)=O)cc4)C(=O)N32)cc1 | 1.04 | 1.1 | 0.277 | -0.715 | -0.439 | -1.16 | -0.183 (inactive) | -0.365 | -0.559 | 0.553 (inactive)
26 | CC1CC/C=C\[C@H]2OC34C=CCN(Cn5nnc6ccccc65)C(=O)[C@H]3N(C(C)CO)C(=O)[C@@H]4C2C(=O)O1 (stereo not given in full) | 0.151 | -0.14 | 0.203 | 0.835 | 0.182 | 0.236 | -0.087 (inactive) | 0.128 | -0.731 | 0.0113 (inactive)
27 | CO[C@@H]1COC(=O)CC=C[C@@H](C)[C@H](OC)COC(=O)CC=C[C@H]1C | 0.275 | 0.793 | 1.14 | -1.03 | 0.834 | 0.692 | 0.502 (inactive) | -0.793 | 1.21 | 0.756 (inactive)
28 | N#Cc1ccc(NN2C(C(O)CCc3ccccc3)C=CC3C(=O)N(c4ccccc4)C(=O)C32)cc1 (stereo not given) | 0.422 | -0.191 | 1.18 | 0.197 | -0.0961 | -0.256 | -0.0951 (inactive) | 0.245 | 0.419 | 0.197 (inactive)
29 | Cc1ccc(S[C@]2(C(=O)NCCCN(C)C)CC(=O)N(C3CCCCC3)[C@@H]2c2ccc(CO)cc2I)cc1 | -0.272 | 1.8 | -4.31 | -3.25 | -3.08 | 1.8 | 0.794 (inactive) | -0.644 | -1.84 | -0.835 (inactive)
30 | C=C[C@H](OC)[C@@H](OC(=O)Nc1ccc(SC)cc1)c1ccc(OC)c(O)c1 | 1.73 | 0.182 | 0.907 | 0.898 | 0.524 | 0.163 | 1.15 (inactive) | 0.412 | 0.761 | 0.595 (inactive)
31 | O=C(CS)NCCCCCNC(=O)[C@H]1C[C@H]2C(=O)N3CCC[C@H]3C(=O)N2[C@H]1c1ccc(O)cc1 | 0.931 | -0.172 | -0.0292 | 0.965 | -0.0858 | 1.89 | 0.797 (inactive) | 0.34 | -0.235 | 0.641 (inactive)
